The record followed here is PubChem BioAssay (NCATS).

Each structure is given as a SMILES string.

The nature of the first assay: qHTS profiling of the MIPE4 collection as inhibitors of Plasmodium falciparum (HB3) proliferation (AID 743347).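 Further: plate controls were DMSO vehicle wells for no effect and artemisinin wells for full effect.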 The conditions noted are these: P. falciparum HB3 in erythrocytes, SYBR Green DNA, 72 h; at 28.5 µM (top of the series) unless noted. The gist of the method: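 Erythrocytes infected with P. falciparum (0.3% parasitemia, 2.5% hematocrit) incubated with compounds 72 h at 37 C, 5% CO2. Lysis with saponin/Triton buffer containing SYBR Green I, overnight at room temperature in the dark; DNA fluorescence (485/535 nm) normalised to 0.29 uM artemisinin and DMSO.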
A general note: In qHTS, concentration-response curves come from the screen itself.
Turning to `O=C(NCCCNc1nc(Nc2cccc(NC(=O)N3CCCC3)c2)ncc1I)c1cccs1`, the growth, % of control was 4.4%.
For the compound `CCOc1ccccc1OCCNC(C)Cc1ccc(OC)c(S(N)(=O)=O)c1` (centres undefined), the growth, % of control was 90.8%.
On the same count and under the same terms, the same measure for `NC(=O)c1c(OCc2c(F)cc(Br)cc2F)nsc1NC(=O)NCCCCN1CCCC1`: 5.84%; for `CCCCc1nc2cc(C=CC(=O)NO)ccc2n1CCN(CC)CC`: 4.84%; for `CC(C)(O)c1cc2nc(-c3cnc(N)nc3)nc(N3CCOCC3)c2s1`: 2.52%.
Still for that read-out and setting: under `COc1cc(=C2C=c3ccccc3=N2)[nH]c1=Cc1[nH]c(C)cc1C` stands 5.2%; under `CCOc1cc2ncc(C#N)c(Nc3ccc(F)c(Cl)c3)c2cc1NC(=O)C=CCN(C)C`, 4.45%; under `COc1ccc(C(=O)CC2(O)C(=O)Nc3c(Cl)ccc(Cl)c32)cc1` (centres undefined), 62.1%.
`COc1ccc(CC2c3cc(OC)c(OC)cc3CC[N+]2(C)CCC(=O)OCCCCCOC(=O)CC[N+]2(C)CCc3cc(OC)c(OC)cc3C2Cc2ccc(OC)c(OC)c2)cc1OC` (centres undefined) yielded a growth, % of control of 85.6% [at 5.51 µM].
Still for that read-out and setting: the same measure for `CC(C)(O)CCc1ccc(OCc2cc(-c3cccc(OC(F)F)c3)c3ncccc3c2)cc1`: 102%; for `COc1cc(OC2CCN(C)CC2)ccc1Nc1ncc2c(n1)n(C1CCCC1)c(=O)n2C`: 7.29%.
On the same count and under the same terms, the same measure for `O=C(NCCS(=O)(=O)c1ccc(C(F)(F)F)cn1)c1ccc(Cl)cc1`: 84.8%.
The same measure, in the same setting: under `CC[C@@]1(O)C(=O)OCc2c1cc1n(c2=O)Cc2cc3cc(O)ccc3nc2-1` stands 5.75%; under `COc1cccc(Nc2c(C(N)=O)cnc3c(C)cc(S(=O)(=O)c4cccc(C(=O)N(C)C)c4)cc23)c1`, 90% [at 9.64 µM].
`Cc1cc(CN2CCN(c3c(Br)cnc4nc(-c5ccc(N6CCN(C)CC6)cc5)[nH]c34)CC2)no1` came in with a growth, % of control of 4.61%.
On the same count and under the same terms, under `CN1CCN(Cc2ccc(NC(=O)Nc3ccc(Oc4cc(NC(=O)C5CC5)ncn4)cc3)cc2C(F)(F)F)CC1` stands 7.58%; under `CCN(CC)CCCCNc1ncc2cc(-c3cc(OC)cc(OC)c3)c(NC(=O)NC(C)(C)C)nc2n1`, 5.53%.
Same read-out and setting: the same measure for `C[C@@H]1COC(Nc2ccc3ncnc(Nc4ccc(OCc5nccs5)c(Cl)c4)c3c2)=N1`: 8.37%; for `CC(=O)Nc1sc2c(c1-c1nc3ccccc3s1)CNC2`: 10.8%.
`C=CCn1c(=O)c2cnc(Nc3ccc(N4CCN(C)CC4)cc3)nc2n1-c1cccc(C(C)(C)O)n1` came in with a growth, % of control of 16.5%.
On the same count and under the same terms, the same measure for `CC[C@H]1CN2CCc3cc(OC)c(OC)cc3[C@H]2C[C@@H]1C[C@@H]1NCCc2cc(OC)c(OC)cc21`: 3.29%; for `C1=CCOCc2cc(ccc2OCCN2CCCC2)Nc2nccc(n2)-c2cccc(c2)OCC1`: 5.8%; for `Clc1cccc(-c2nnnn2Cc2cccnc2)c1Cl`: 86.1%.
`C1Cc2[nH]nc(-c3nn[nH]n3)c2C1` came in with a growth, % of control of 108%.
The same measure, in the same setting: under `CC(=O)Nc1nc(C)c(-c2ccc(Cl)c(S(=O)(=O)NCCO)c2)s1` stands 2.77%.
The same measure, in the same setting: under `O=C(C=Cc1cccnc1)NCCCCC1CCN(C(=O)c2ccccc2)CC1` stands 42%; under `O=C(Nc1cn[nH]c1-c1nc2ccc(CN3CCOCC3)cc2[nH]1)NC1CC1`, 4.19%.
Same read-out and setting: the same measure for `Cc1nc2ccc(CN(C)c3ccc(C(=O)N[C@@H](CCC(=O)O)C(=O)O)s3)cc2c(=O)[nH]1`: 424%; for `O=C(Nc1ncc(-c2cc(C(F)F)nn2-c2c(Cl)cccc2Cl)s1)C1CC1`: 19.5%.

A further assay can be described thus: High-throughput drug toxicity screening in the BPDCN cell line Gen2.2 (AID 1224824).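 Further: cells exposed to compounds for 48 h before reading.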 The conditions noted are these: Gen2.2 BPDCN cells; at 45.8 µM (top of the series) unless noted. The gist of the method: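 Gen2.2 cells, 500 per well in phenol red-free RPMI with 10% FBS, exposed to compounds 48 h at 37 C, 5% CO2; viability by CellTiter-Glo luminescence. Percent activity scaled to DMSO (100%) and 9.2 uM bortezomib final (0%).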
On to `O=C(NCCCNc1nc(Nc2cccc(NC(=O)N3CCCC3)c2)ncc1I)c1cccs1`, for which the cell viability, % of control (lower = more cytotoxic) turned out to be 5.4%.
Regarding `CCOc1ccccc1OCCNC(C)Cc1ccc(OC)c(S(N)(=O)=O)c1` (centres undefined), the cell viability, % of control (lower = more cytotoxic) worked out at 122%.
Same read-out and setting: the same measure for `NC(=O)c1c(OCc2c(F)cc(Br)cc2F)nsc1NC(=O)NCCCCN1CCCC1`: 24.4%; for `CC(C)(O)c1cc2nc(-c3cnc(N)nc3)nc(N3CCOCC3)c2s1`: 33.5%.
Regarding `O=C(NC1CCNCC1)c1[nH]ncc1NC(=O)c1c(Cl)cccc1Cl`, the cell viability, % of control (lower = more cytotoxic) is 5.14%.
Still for that read-out and setting: under `CCOc1cc2ncc(C#N)c(Nc3ccc(F)c(Cl)c3)c2cc1NC(=O)C=CCN(C)C` stands 17.3%; under `COc1ccc(C(=O)CC2(O)C(=O)Nc3c(Cl)ccc(Cl)c32)cc1` (centres undefined), 26.7%.
On the same count and under the same terms, the same measure for `COc1ccc(CC2c3cc(OC)c(OC)cc3CC[N+]2(C)CCC(=O)OCCCCCOC(=O)CC[N+]2(C)CCc3cc(OC)c(OC)cc3C2Cc2ccc(OC)c(OC)c2)cc1OC` (centres undefined): 45.2% [at 5.15 µM]; for `CC(C)(O)CCc1ccc(OCc2cc(-c3cccc(OC(F)F)c3)c3ncccc3c2)cc1`: 132%.
Regarding `COc1cc(OC2CCN(C)CC2)ccc1Nc1ncc2c(n1)n(C1CCCC1)c(=O)n2C`, the cell viability, % of control (lower = more cytotoxic) worked out at 6.18%.
On the same count and under the same terms, the same measure for `CC[C@@]1(O)C(=O)OCc2c1cc1n(c2=O)Cc2cc3cc(O)ccc3nc2-1`: 4.43%; for `COc1cccc(Nc2c(C(N)=O)cnc3c(C)cc(S(=O)(=O)c4cccc(C(=O)N(C)C)c4)cc23)c1`: 216% [at 23.2 µM].
On the same count and under the same terms, the same measure for `CC(C)c1cc(-c2n[nH]c(=O)n2-c2ccc3c(ccn3C)c2)c(O)cc1O`: 4.99%.
Still for that read-out and setting: the same measure for `Cc1cc(CN2CCN(c3c(Br)cnc4nc(-c5ccc(N6CCN(C)CC6)cc5)[nH]c34)CC2)no1`: 3.72%.
Take `CN1CCN(Cc2ccc(NC(=O)Nc3ccc(Oc4cc(NC(=O)C5CC5)ncn4)cc3)cc2C(F)(F)F)CC1`: the cell viability, % of control (lower = more cytotoxic) turned out to be 0.71%.
Same read-out and setting: under `CCN(CC)CCCCNc1ncc2cc(-c3cc(OC)cc(OC)c3)c(NC(=O)NC(C)(C)C)nc2n1` stands 4.8%.
Regarding `C[C@@H]1COC(Nc2ccc3ncnc(Nc4ccc(OCc5nccs5)c(Cl)c4)c3c2)=N1`, the cell viability, % of control (lower = more cytotoxic) was 127%.
Same read-out and setting: under `CC(=O)Nc1sc2c(c1-c1nc3ccccc3s1)CNC2` stands 8.36%; under `C=CCn1c(=O)c2cnc(Nc3ccc(N4CCN(C)CC4)cc3)nc2n1-c1cccc(C(C)(C)O)n1`, 169%; under `CC[C@H]1CN2CCc3cc(OC)c(OC)cc3[C@H]2C[C@@H]1C[C@@H]1NCCc2cc(OC)c(OC)cc21`, 8.8%.
The same measure, in the same setting: the same measure for `C1=CCOCc2cc(ccc2OCCN2CCCC2)Nc2nccc(n2)-c2cccc(c2)OCC1`: 8.21%; for `Clc1cccc(-c2nnnn2Cc2cccnc2)c1Cl`: 164%.
The same measure, in the same setting: under `Cc1ccc(C(N)=O)cc1Nc1nccc(-c2cn(C(C)C)c3cnccc23)n1` stands 4.31%; under `C1Cc2[nH]nc(-c3nn[nH]n3)c2C1`, 194%.
`CC(=O)Nc1nc(C)c(-c2ccc(Cl)c(S(=O)(=O)NCCO)c2)s1`: the cell viability, % of control (lower = more cytotoxic) was found to be 17.8%.
Same read-out and setting: the same measure for `O=C(C=Cc1cccnc1)NCCCCC1CCN(C(=O)c2ccccc2)CC1`: 48%.
Same read-out and setting: under `O=C(Nc1cn[nH]c1-c1nc2ccc(CN3CCOCC3)cc2[nH]1)NC1CC1` stands 4.46%.
Still for that read-out and setting: the same measure for `Cc1nc2ccc(CN(C)c3ccc(C(=O)N[C@@H](CCC(=O)O)C(=O)O)s3)cc2c(=O)[nH]1`: 185%; for `O=C(Nc1ncc(-c2cc(C(F)F)nn2-c2c(Cl)cccc2Cl)s1)C1CC1`: 23.6%; for `Cc1ccc2nc(NC(=O)CSc3nc4c(c(=O)n3-c3ccccc3)SCC4)sc2c1`: 120%.
